What was measured:
Type in all cases: functional
[1] = biological target: Solute carrier family 2, facilitated glucose transporter member 1 (Homo sapiens) (UniProt P11166); assay: ST_JUDE_LEISH: Cytotoxicity at 2uM final concentration against transgenic Leishmania Mexicana promastigotes LmGLUT1 that are glucose transport deficient and complemented with the human glucose transporter GLUT1. Activity is measured by DNA content using SYBR green in vitro
[2] = biological target: Hexose transporter 1 (Plasmodium falciparum) (UniProt O97467); assay: ST_JUDE_LEISH: Cytotoxicity at 2uM final concentration against transgenic Leishmania Mexicana promastigotes LmPfHT that are glucose transport deficient and complemented with the Plasmodium falciparum hexose transporter. Activity is measured by DNA content using SYBR green in vitro
[3] = biological target: Glucose transporter (Leishmania mexicana) (UniProt O61059); assay: ST_JUDE_LEISH: Cytotoxicity at 2uM final concentration against transgenic Leishmania Mexicana promastigotes LmGT2 that are glucose transport deficient and complemented with the L. Mexicana glucose transporter 2. Activity is measured by DNA content using SYBR green in vitro

Chain of Solute carrier family 2, facilitated glucose transporter member 1 (Homo sapiens) (P11166 whole entry): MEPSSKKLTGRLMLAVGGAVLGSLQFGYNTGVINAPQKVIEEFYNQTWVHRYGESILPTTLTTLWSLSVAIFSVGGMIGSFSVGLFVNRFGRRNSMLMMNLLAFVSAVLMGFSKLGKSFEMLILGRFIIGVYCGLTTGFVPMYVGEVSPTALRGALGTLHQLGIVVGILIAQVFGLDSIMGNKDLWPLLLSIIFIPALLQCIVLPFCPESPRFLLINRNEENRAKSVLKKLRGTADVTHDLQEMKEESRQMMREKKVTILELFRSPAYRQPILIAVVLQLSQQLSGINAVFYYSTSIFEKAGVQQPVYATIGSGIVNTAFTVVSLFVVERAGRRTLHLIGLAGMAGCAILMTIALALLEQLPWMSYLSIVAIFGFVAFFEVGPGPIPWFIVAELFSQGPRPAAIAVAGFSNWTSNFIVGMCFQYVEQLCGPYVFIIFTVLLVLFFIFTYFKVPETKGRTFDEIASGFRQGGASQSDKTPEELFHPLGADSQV

SMILES	inhibition [1]	inhibition [2]	inhibition [3]
CN1CCN(CCCN(Cc2cccc(-c3cccc(CNCCc4ccccc4)c3)c2)C(=O)Nc2ccccc2)CC1	8.85%	9.55%	7.52%
Oc1ccc(OCc2ccccn2)cc1	3.05%	6.09%	4.04%
Cc1ccc(NC(=O)c2cccc(CN3CCCN(Cc4cccc(O)c4)CC3)c2)cc1F	7.48%	8.09%	1.34%
Oc1ccc(Nc2nc(NCc3ccccc3)c3ccccc3n2)cc1	30.1%	27.1%	10.6%
CNCc1ccc(-c2cccc(CNCc3ccc(-c4ccccc4)cc3)c2)c(C(=O)OC)c1	1.39%	2.72%	2.91%
Cc1cc(NC(=O)Nc2ccc(C(C)C)cc2)c2ccccc2n1	0.71%	3.51%	-0.45%
CC(C)C[C@H](NC(=O)c1ccc(OCCN2CCOCC2)cc1)C(=O)NC(/C=N/N1CCCC1=O)C(C)C (stereo not given in full)	2.27%	3.56%	2.49%
COC(=O)c1cccc(CNCc2cccc(-c3cccc(-c4nc5cc(C(F)(F)F)ccc5[nH]4)c3)c2)c1	-1.41%	-2.35%	-2.5%
Cc1cc(=NN=Cc2ccccc2F)c2cccc(C)c2[nH]1	3.9%	5.38%	0.4%
COc1ccc(CN(C)CCCc2ccc(NC(=O)Cc3ccc4nc(-c5ccccc5)ccc4c3)cc2)cc1OC	19.3%	11.1%	6.65%
CCCNC(=O)c1cncc(-c2cccc(CNC3Cc4ccccc4C3)c2)c1	-1.27%	-1.42%	-1.3%
Cc1c(NCCCNCc2cc(Cl)cc(Cl)c2Cl)[nH]c2ccccc2c1=O	10.6%	9.36%	8.22%
N=C(N)NN=CC(=O)Nc1ccc(Cl)cc1	7.68%	11.3%	8.24%
COc1cc(OC)cc(-c2nn(-c3ccc([N+](=O)[O-])cc3Cl)c(=S)n2CC2CCCO2)c1 (stereo not given)	3.14%	-3.05%	2.53%
Cc1ccccc1C1CCN(C2CCC(NC(=O)/C=C/c3cccc(F)c3F)CC2)CC1 (stereo not given)	5.69%	4.6%	6.25%

From ChEMBL document CHEMBL3433997, “St. Jude Leishmania screening dataset” (2016)
